Assay [1] can be described thus: qHTS assay to identify small molecule antagonists of the glucocorticoid receptor (GR) signaling pathway - cell viability counter screen (AID 720693). Note: nearly all actives have a fitted effect of over 55% in size. Note: potency is the fitted concentration of half-maximal effect.
Assay [2] is described as follows: qHTS assay for identifying genotoxic compounds that show differential cytotoxicity against isogenic chicken DT40 cell lines with known DNA damage response pathways - wild type cell line (AID 743012). Note: nearly all actives have a fitted effect of over 60% in size. Note: potency is the fitted concentration of half-maximal effect. In outline: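 Luminescent ATP viability signal (CellTiter-Glo, 30 min RT) recorded after wild type DT40 cells were incubated with compounds for 40 h at 37 C/5% CO2.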
(In general: Quantitative high-throughput screening tests each substance at several concentrations.)

Assay [3] in a line: qHTS assay for identifying genotoxic compounds that show differential cytotoxicity against isogenic chicken DT40 cell lines with known DNA damage response pathways - Rev3 mutant cell line (AID 743014). Note: nearly all actives have a fitted effect of over 55% in size. Note: potency is the fitted concentration of half-maximal effect.
A short description of assay [4]: qHTS assay for identifying genotoxic compounds that show differential cytotoxicity against isogenic chicken DT40 cell lines with known DNA damage response pathways - Rad54/Ku70 mutant cell line (AID 743015). Note: nearly all actives have a fitted effect of over 60% in size. Note: potency is the fitted concentration of half-maximal effect.
Assay [5] is described as follows: qHTS assay to identify small molecule antagonists of the androgen receptor (AR) signaling pathway - cell viability counter screen (AID 743033; note: nearly all actives have a fitted effect of over 45% in size; note: potency is the fitted concentration of half-maximal effect).
A short description of assay [6]: qHTS assay to identify small molecule antagonists of the androgen receptor (AR) signaling pathway using the MDA cell line - cell viability counter screen (AID 743041; note: nearly all actives have a fitted effect of over 45% in size; note: potency is the fitted concentration of half-maximal effect). The essentials: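 In this qHTS counter assay, fluorescence intensity after CellTiter-Fluor addition indicated viability of MDA-kb2 AR-luc cells given compounds and R1881 for 16 h at 37C.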
Assay [7] in a line: qHTS assay to identify small molecule antagonists of the thyroid receptor (TR) signaling pathway - cell viability counter screen (AID 743064). Note: nearly all actives have a fitted effect of over 50% in size. Note: potency is the fitted concentration of half-maximal effect. The essentials: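 CellTiter-Fluor readout, 30 min at 37 °C/5% CO2, following 23.5 h incubation of GH3.TRE-Luc cells with test compound and 1 nM T3 (final).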
Assay [8] is described as follows: qHTS assay to identify small molecule antagonists of the thyroid receptor (TR) signaling pathway (AID 743065). Note: nearly all actives have a fitted effect of over 55% in size. Note: potency is the fitted concentration of half-maximal effect. The essentials:
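GH3.TRE-Luc rat pituitary cells carrying two TR response elements driving luciferase were plated for 4 h, given compound plus 1 nM T3 (final), and incubated 23.5 h at 37 C. ONE-Glo luminescence measured reporter inhibition; CellTiter-Fluor fluorescence tracked cytotoxicity.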

Assay [9] can be described thus: qHTS assay to identify small molecule antagonists of the estrogen receptor alpha (ER-alpha) signaling pathway - cell viability counter screen (AID 743074; calls by dose curve;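 note: HEK293 cells carrying ER-alpha-UAS-bla reporter stimulated with 17beta-estradiol; nearly all actives have a fitted effect of over 45% in size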; note: potency is the fitted concentration of half-maximal effect).
Assay [10] has as its target Estrogen receptor (Homo sapiens) (UniProt P03372). In words: qHTS assay to identify small molecule agonists of the estrogen receptor alpha (ER-alpha) signaling pathway (AID 743075; calls by dose curve;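 note: HEK293 GripTite cells with ER-alpha and UAS-driven beta-lactamase reporter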).
For assay [11] the target is unchanged. Put plainly: qHTS assay to identify small molecule agonists of the estrogen receptor alpha (ER-alpha) signaling pathway using the BG1 cell line (AID 743079). Note: nearly all actives have a fitted effect of over 20% in size. Note: potency is the fitted concentration of half-maximal effect.
Assay [12] can be described thus: qHTS assay to identify small molecule antagonists of the estrogen receptor alpha (ER-alpha) signaling pathway using the BG1 cell line (AID 743080; calls by dose curve;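 note: BG1 cells stimulated with 17beta-estradiol alongside compound; nearly all actives have a fitted effect of over 25% in size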). As to conditions: BG1Luc4E2 ERE-luciferase antagonist mode, luminescence; activity change, negative = inhibition: at 70.3 µM (top of the series). The essentials:
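BG1-Luc-4E2 cells (endogenous full-length ER-alpha, 4xERE luciferase) hormone-starved 5 days in charcoal-stripped FBS, plated 4,000/well for 24 h, then compound plus 17beta-estradiol for 21.5 h at 37 C; ONE-Glo luminescence read.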

A short description of assay [13]: qHTS assay to identify small molecule antagonists of the estrogen receptor alpha (ER-alpha) signaling pathway using the BG1 cell line - cell viability counter screen (AID 743081).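 Note: compound given together with 17beta-estradiol as the ER stimulus; nearly all actives have a fitted effect of over 45% in size.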
A further assay has as its target Aromatase (Homo sapiens) (UniProt P11511). In words: qHTS assay to identify aromatase inhibitors (AID 743083). Note: nearly all actives have a fitted effect of over 55% in size. Note: potency is the fitted concentration of half-maximal effect.
In assay [14] the test system is thyroid hormone receptor (rat, GH3 cells). In words: qHTS assay to identify small molecule agonists of the thyroid receptor (TR) signaling pathway (AID 743066; calls by dose curve).
In assay [15] the target is Estrogen receptor (Homo sapiens) (UniProt P03372). In words: qHTS assay to identify small molecule antagonists of the estrogen receptor alpha (ER-alpha) signaling pathway (AID 743069; active = well fitted curve in the direction sought with a large enough effect in the signal ratio in the repeat runs, not every such curve was filed as active; the % refers to the signal ratio). The essentials:
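A 17beta-estradiol challenge was applied right after compound transfer to ER-alpha-UAS-bla HEK293 cells previously kept in charcoal-stripped serum. Plates stood 18 hr at 37C and 5% CO2; fluorescence was read following 2 hr FRET substrate loading at room temperature.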

SMILES strings stand for the structures. Values joined by “and” are separate entries in the source; they are usually repeats but may differ in a detail not shown here. Equal values may be shown once. Results filed as inconclusive are left out. Some structures have more than one record in an assay (separate samples or runs), and their calls can disagree. Active and inactive are the calls of the source. Unless noted, calls come from the whole dose curve; as a rule, active = well fitted curve in the direction sought with a large enough effect in the repeat runs; inconclusive = weak or mixed curves; inactive = no such curve, though single readings can be large; an effect the other way counts as inactive or inconclusive.

Estrogen receptor (Homo sapiens), sequence (P03372 whole entry, looked up): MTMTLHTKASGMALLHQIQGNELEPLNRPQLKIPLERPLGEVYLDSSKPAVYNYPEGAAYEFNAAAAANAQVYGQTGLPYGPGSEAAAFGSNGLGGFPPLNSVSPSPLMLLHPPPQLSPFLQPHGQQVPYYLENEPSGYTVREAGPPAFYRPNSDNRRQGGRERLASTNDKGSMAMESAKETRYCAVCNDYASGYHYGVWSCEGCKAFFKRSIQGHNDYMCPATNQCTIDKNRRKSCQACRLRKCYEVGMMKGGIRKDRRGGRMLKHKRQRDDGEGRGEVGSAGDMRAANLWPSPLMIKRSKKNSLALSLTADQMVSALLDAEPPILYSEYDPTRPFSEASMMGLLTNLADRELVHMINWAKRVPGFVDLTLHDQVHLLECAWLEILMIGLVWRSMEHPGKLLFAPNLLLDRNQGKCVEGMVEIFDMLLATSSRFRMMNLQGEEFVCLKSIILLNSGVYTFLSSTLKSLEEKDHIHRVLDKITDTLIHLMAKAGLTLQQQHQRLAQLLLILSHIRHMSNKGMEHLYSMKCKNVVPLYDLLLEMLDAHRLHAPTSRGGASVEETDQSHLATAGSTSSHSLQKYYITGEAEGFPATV
Aromatase (Homo sapiens), sequence (P11511 whole entry, looked up): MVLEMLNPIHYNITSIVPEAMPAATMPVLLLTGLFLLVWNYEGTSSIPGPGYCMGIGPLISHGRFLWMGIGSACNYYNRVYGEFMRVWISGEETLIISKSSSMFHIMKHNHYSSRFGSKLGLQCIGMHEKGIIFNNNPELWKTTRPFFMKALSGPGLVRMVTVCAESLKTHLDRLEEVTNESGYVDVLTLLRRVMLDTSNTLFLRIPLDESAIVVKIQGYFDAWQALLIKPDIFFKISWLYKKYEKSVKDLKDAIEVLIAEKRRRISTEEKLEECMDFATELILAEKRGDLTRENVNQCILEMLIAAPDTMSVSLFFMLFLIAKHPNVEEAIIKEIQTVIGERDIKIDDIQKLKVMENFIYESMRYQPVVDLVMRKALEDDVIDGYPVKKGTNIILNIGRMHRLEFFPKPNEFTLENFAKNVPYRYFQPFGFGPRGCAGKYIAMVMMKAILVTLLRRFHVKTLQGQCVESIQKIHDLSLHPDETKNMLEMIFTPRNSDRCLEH

In the case of `C=C1CC[C@H](O)C/C1=C\C=C1/CCC[C@]2(C)[C@@H]([C@H](C)CCCC(C)C)CC[C@@H]12`, the Potency in assay [1] was 54.4 µM (active); in assay [2], 11.9 µM (active) and 54 µM (active); in assay [3], 26.6 µM (active) and 24.1 µM (active); in assay [4], 13.3 µM (active) and 15.2 µM (active); in [7], 26.6 µM (active) and 48.1 µM (active); in [8], 21.1 µM (active) and 30.4 µM (active). Further, the Potency entry in assay [5], in assay [6], in [9], in assay [10], in [11] and in assay [12] was “inactive” in each case. The Potency entry (in [13]; with Aromatase (Homo sapiens)) was “inactive” each time.

Consider `Cc1ccc(S(=O)(=O)O)cc1`, for which the Potency entry in [1], in assay [2], in [3], in assay [4], in assay [5] and in assay [6] was “inactive” throughout. Besides, the Potency result in assay [7], in assay [14], in assay [9] and in [13] was “inactive” throughout.

For the compound `O=c1[nH]cc(F)c(=O)[nH]1`, the Potency result in assay [1], in assay [5], in assay [6], in assay [15], in assay [9] and in assay [10] was “inactive” throughout. Moreover, the Potency entry (in assay [11]; in [12]; in assay [13]; with Aromatase (Homo sapiens)) was “inactive” in each case. Further, the Potency was 21.1 µM (active) and 27.9 µM (active) in [2]; 50.4 µM (active) and 27.9 µM (active) in assay [3]; 21.1 µM (active) and 40 µM (active) and 17.6 µM (active) in [4]; 20.1 µM (active) in assay [7].

Regarding `CCCC[P+](CCCC)(CCCC)CCCC`, the Potency entry in [1], in [5], in assay [6], in [7], in assay [8] and in assay [14] was “inactive” each time. Moreover, the Potency result (in assay [9]; in [13]; in the assay with Aromatase (Homo sapiens)) was “inactive” in each case. In addition, the Potency was 1.08 µM (active) and 7.84 µM (active) and 4.33 µM (active) in assay [2]; 684 nM (active) and 3.93 µM (active) in assay [3]; 609 nM (active) and 3.5 µM (active) in assay [4].

In the case of `OC[C@H]1O[C@H](O[C@]2(CCl)O[C@H](CCl)[C@@H](O)[C@@H]2O)[C@H](O)[C@@H](O)[C@H]1Cl`, the Potency result in assay [1], in assay [2], in [3], in assay [4], in [5] and in assay [6] was “inactive” each time. Moreover, the Potency entry (in assay [7]; in assay [8]; in [14]; in [9]; in assay [13]; with Aromatase (Homo sapiens)) was “inactive” in each case.

Take `CC(=O)CCC(=O)O`: the Potency result in assay [1], in [2], in [3], in assay [4], in assay [5] and in assay [6] was “inactive” in each case. Moreover, the Potency entry in assay [7], in assay [14], in assay [15], in assay [9], in assay [10] and in assay [12] was “inactive” throughout. For the same compound, the Potency entry (in assay [13]; with Aromatase (Homo sapiens)) was “inactive” each time. The Potency in [11] is 15 µM (active) and inactive.

As for `CN(C)C(=S)SC(=S)N(C)C`, the Potency entry in [1], in [14] and in assay [13] was “inactive” in each case. The Potency is 944 nM (active) and 1.11 µM (active) and 172 nM (active) in [2]; 1.19 µM (active) and 886 nM (active) and 96.9 nM (active) in assay [3]; 750 nM (active) and 789 nM (active) and 96.9 nM (active) in assay [4]; 7.56 µM (active) and 1.42 µM (active) and 2.75 µM (active) in assay [5]; 6.99 µM (active) and 6.27 µM (active) and 1.22 µM (active) in assay [6]; 2.11 µM (active) and 1.98 µM (active) and 433 nM (active) in assay [7]. The Potency in assay [8] is 1.68 µM (active) and 1.57 µM (active) and 306 nM (active); in assay [9] it was “inactive and 49 µM (active)”; in the assay with Aromatase (Homo sapiens) it was 2.98 µM (active) and 994 nM (active) and 243 nM (active).

The values are drawn from PubChem BioAssay (Tox21).
